Results from PubChem BioAssay (Tox21).
Records with an inconclusive call do not appear. The source made the active and inactive calls. Calls follow the shape of the full dose curve.

What follows are molecules tested against Beta-2 adrenergic receptor (Homo sapiens) (UniProt P07550) (assay: Adrenergic beta2 receptor (ADRB2) small molecule antagonists, cell-based qHTS assay (AID 1963592; also: nearly all actives have a fitted effect of over 50% in size)). Conditions: CHO-ADRB2 cells, isoproterenol-stimulated cAMP HTRF ratio, 0.5 h; series mostly up to 92.4 µM; activity change, negative = inhibition: at the top concentration.
Sequence of Beta-2 adrenergic receptor (Homo sapiens) (P07550 whole entry, looked up): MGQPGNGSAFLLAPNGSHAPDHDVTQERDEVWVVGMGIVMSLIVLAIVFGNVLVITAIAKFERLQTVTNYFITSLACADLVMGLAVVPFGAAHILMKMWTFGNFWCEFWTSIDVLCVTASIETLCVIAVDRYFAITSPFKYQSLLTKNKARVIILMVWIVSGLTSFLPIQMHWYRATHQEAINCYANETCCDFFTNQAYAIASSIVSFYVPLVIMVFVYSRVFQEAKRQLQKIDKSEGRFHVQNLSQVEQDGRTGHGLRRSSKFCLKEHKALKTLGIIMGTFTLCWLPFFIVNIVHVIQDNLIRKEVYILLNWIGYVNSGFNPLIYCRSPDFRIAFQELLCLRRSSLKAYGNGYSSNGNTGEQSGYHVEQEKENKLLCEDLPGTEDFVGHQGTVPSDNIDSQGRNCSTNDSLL
Text: U.S. Tox21 Program National Center for Advancing Translational Sciences [NCATS] Division of Preclinical Innovation [DPI] U.S. Environmental Protection Agency [EPA] National Institutes of Environmental Health Sciences [NIEHS] National Toxicology Program [NTP] U.S. Food and Drug Administration [FDA] Tox21 Assay Overview: Beta adrenergic receptors (Beta-ARs) belong to the G-protein coupled receptor (GPCR) superfamily, includes three subtypes - beta1, beta2, and beta3. Beta1-AR is the predominant receptor subtype expressed in the heart, and beta2-AR is expressed in the kidney, lung, blood vessel and in the heart, and beta3 is found in the adipocytes. Beta1 and 2 ARs couple to Gs protein and elevate cyclic adenosine mono phosphate (cAMP), which activates protein kinase A and leads to the downstream signaling responsible for the physiological actions. Beta-AR agonists or antagonists are the most prescribed therapeutic agents for heart failure and asthma, and these were one of the first target receptors for the rational drug design. Tox21 10K compound library was screened using the cAMP-Gs dynamic assay (Cisbio Bioassays, Shelton, CT) to identify agonists/antagonists of the Gs-coupled human adrenergic, beta2 receptor (ADRB2) in the CHO-ADRB2 cell line (Codex BioSolutions, Inc. Gaithersburg, MD), which stably over-expresses ADRB2. The principle of cAMP-Gs dynamic assay is based on HTRF technology, which facilitates the fluorescence resonance energy transfer (FRET) between donor Europium cryptate and acceptor d2-labeled cAMP. The cAMP generated within cells competes with the red acceptor, d2-labled cAMP, for binding to the monoclonal anti-cAMP-cryptate (Europium donor). An increase in intracellular cAMP leads to the disruption of FRET signal, and the signal is inversely proportional to the cAMP concentration. Propranolol HCl (Sigma-Aldrich, St. Louis, MO) was used as a positive control in the screening.
Tox21 Assay Protocol Summary: CHO-ADRB2 cells were dispensed at 1,000/well in 4uL assay medium into white/solid 1536-well plates (Greiner Bio-One North America Inc., Monroe, NC) using a Multidrop Combi dispenser (ThermoFisher Scientific, Waltham, MA). The assay plates were incubated at 37C and 5% CO2 for an overnight (18-20hr). Then positive control and test compounds dissolved in DMSO were transferred to the assay plates at 23nL using a Pintool station (Wako, San Diego, CA). Following the compound and positive control transfer, 1uL agonist-stimulation mix containing 1nM Isoproterenol HCl, 100uM IBMX and 25uM Ro-20-1724 was added to each well of the assay plates using BioRAPTR Flying Reagent Dispenser (FRD, Beckman Coulter, Brea, CA). The assay plates were incubated at room temperature for 0.5hr. Then 2.5ul each d2-labled cAMP and anti-cAMP-cryptate solutions were added separately to each well of the assay plates using an FRD and the assay plates were incubated at room temperature for 1hr. The fluorescence signal was measured at two different wavelengths (665nm and 615nm) using an Envision plate reader (Perkin Elmer, Shelton, CT). Data were expressed as the ratio of 665 nm/615 nm.
% is scaled to controls: 0 for no effect and ±100 for the full control effect; potency is read from the fitted curve at half-maximal effect.

SMILES | activity change, negative = inhibition | Potency
CC(C)(C)c1cc(O)c(C(C)(C)C)cc1O | -14.2% (inactive) | –
C[C@H]1c2cccc(O)c2C(O)=C2C(=O)[C@]3(O)C(O)=C(C(N)=O)C(=O)[C@@H](N(C)C)[C@@H]3[C@@H](O)[C@@H]21 | -5.84% [at 42.5 µM] (inactive) | –
C=COCCOCCOC=C | -13.4% (inactive) | –
CC(C)(c1ccc(Oc2ccc(N)cc2)cc1)c1ccc(Oc2ccc(N)cc2)cc1 | -0.3% (inactive) | –
CC(N)=O | -2.52% [at 240 µM] (inactive) | –
COC(OC)(C(=O)c1ccccc1)c1ccccc1 | -13% (inactive) | –
CCOC(=O)COc1ccc2c(C)c(CCN(CC)CC)c(=O)oc2c1Cl | -17.3% [at 42.5 µM] (inactive) | –
CC/C=C/CCCCCCCCCCOC(C)=O | 3.34% (inactive) | –
CCOc1ccc(N=Nc2ccc(/C=C/c3ccc(N=Nc4ccc(OCC)cc4)cc3S(=O)(=O)O)c(S(=O)(=O)O)c2)cc1 | 3.34% (inactive) | –
COc1ccccc1OCC1CNC(=O)O1 (stereo not given) | 0.718% [at 42.5 µM] (inactive) | –
CC1(CO)CN(c2ccccc2)NC1=O (stereo not given) | -12.4% (inactive) | –
CCSCC | -11.6% (inactive) | –
CCC(CC)Nc1ccc(C)c(C)c1 | -9.76% (inactive) | –
CC1CC(OC(=O)C(O)c2ccccc2)CC(C)(C)N1C (stereo not given) | 1.76% [at 42.5 µM] (inactive) | –
Cc1ccc(Nc2c(F)cccc2Cl)c(CC(=O)O)c1 | -5.24% [at 42.5 µM] (inactive) | –
CC(C)CCCCCOC(=O)CCCCC(=O)OCCCCCC(C)C | 3.93% (inactive) | –
CN(C)CCCN1c2ccccc2CCc2ccccc21 | – | 29.8 µM (active)
CCCCCCOc1ccc(O)cc1 | 0.936% (inactive) | –
CC1(C)[C@@H](OC(=O)CCC(=O)O)CC[C@]2(C)[C@H]3C(=O)C=C4[C@@H]5C[C@@](C)(C(=O)O)CC[C@]5(C)CC[C@@]4(C)[C@]3(C)CC[C@@H]12 | 1.34% [at 42.5 µM] (inactive) | –
CC(C)C[C@H](NC(=O)[C@H](Cc1ccccc1)NC(=O)c1cnccn1)B(O)O | 11.6% [at 42.5 µM] (inactive) | –

SMILES | activity change, negative = inhibition | Potency
Cc1cc(-c2ccc(N=Nc3cc(S(=O)(=O)O)c4ccccc4c3N)c(C)c2)ccc1N=Nc1cc(S(=O)(=O)O)c2ccccc2c1N | -1.88% (inactive) | –
CCCCN1C[C@H](O)[C@@H](O)[C@H](O)[C@H]1CO | 8.6% [at 42.5 µM] (inactive) | –
CC(C)NCC(O)c1cc(O)cc(O)c1 (stereo not given) | 0.159% [at 42.5 µM] (inactive) | –
Cc1ccc(O)c([C@H](CCN(C(C)C)C(C)C)c2ccccc2)c1 | -7.46% [at 42.5 µM] (inactive) | –
O=C1Nc2ccc(Cl)cc2[C@@](C#CC2CC2)(C(F)(F)F)O1 | 6.54% [at 42.5 µM] (inactive) | –
CCCc1ccc(OCC(=O)N2CCN(C(=O)COc3ccc(CCC)cc3OC)CC2)c(OC)c1 | -7.72% [at 42.5 µM] (inactive) | –
COCCOC(=O)CC#N | 12.4% (inactive) | –
COC(Cc1ccccc1)OC | -0.932% (inactive) | –
c1ccc(-c2ccc(C(c3ccccc3)n3ccnc3)cc2)cc1 (stereo not given) | -4.4% [at 42.5 µM] (inactive) | –
C/C=C/C=C/C=O | 2.61% (inactive) | –
O=C(O)CN(CCN(CC(=O)O)CC(=O)O)CC(=O)O | 4.71% [at 3.27 µM] (inactive) | –
COc1cc(NC(C)CCCN)c2ncccc2c1 (stereo not given) | -10.2% [at 42.5 µM] (inactive) | –
CC/C=C\C/C=C\C/C=C\CCCCCCCC(=O)OC | 16.2% (inactive) | –
CCCC1CCOC(C)S1 (stereo not given) | -10.4% (inactive) | –
C1CCOC1 | -2.16% (inactive) | –
COC(C)(C)CC(C)=O | 2.36% (inactive) | –
CC(C)C(OC(=O)c1ccccc1)C(C)(C)COC(=O)c1ccccc1 (stereo not given) | 0.545% (inactive) | –
CC(C)(C)C1CCC(CC2=C(O)c3ccccc3C(=O)C2=O)CC1 (stereo not given) | -17.9% [at 42.5 µM] (inactive) | –
Oc1ccc2ccccc2c1 | – | inactive
CC(C)(C)OC(=O)c1ccc(O)cc1 | -14.5% (inactive) | –
